CRFBP-R2 block = blocks CRF-induced signaling of the CRF-BP/CRF-R2 complex. HEK293 CRF-R2/CRF-BP, CRF-induced calcium fluorescence. inhibition, % at 11.8 µM. 0.59% of 350,000 active. AID 588475;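 active means inhibition of the ligand-induced calcium signal above about 50% at the single tested concentration, limit read from the data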
PHOSPHO1 block = blocks human PHOSPHO1 phosphatase activity; Q8TCT1; recombinant PHOSPHO1, absorbance phosphatase assay; inhibition, % at 13.3 µM; 1.1% of 290,000 active; AID 1565; in the data active means inhibition above about 60%
Target sequence (Q8TCT1 whole entry, looked up): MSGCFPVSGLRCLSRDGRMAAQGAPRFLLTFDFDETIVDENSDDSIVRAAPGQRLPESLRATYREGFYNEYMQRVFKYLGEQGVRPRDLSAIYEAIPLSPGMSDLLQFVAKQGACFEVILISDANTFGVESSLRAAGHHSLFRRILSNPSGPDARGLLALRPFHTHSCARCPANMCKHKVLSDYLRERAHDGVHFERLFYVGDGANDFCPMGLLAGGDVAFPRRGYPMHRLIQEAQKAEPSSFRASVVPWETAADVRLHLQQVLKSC
PABP1 MLLE inh = blocks PAM2 peptide binding to the PABP1 MLLE domain; inhibition, % at 20 µM; 0.36% of 360,000 active; GST-MLLE / FITC-PAM2 fluorescence polarization; in the data active means inhibition above about 35%, passing the limit was not always enough;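 further: plate controls were DMSO wells with GST-MLLE for no effect and wells lacking GST-MLLE protein for full effect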
PABP polyA inh = PABP-poly(A) binding inhibition. PABP-poly(A) RNA binding, fluorescence polarization. P11940. inhibition, % at 35 µM. 1% of 290,000 active;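 further: calls also rest on retests at 20 µM and on dose response follow-up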
eIF4H inh = inhibitors of RNA binding by human eIF4H | inhibition, % at 35 µM | eIF4H fluorescence polarization binding assay | 0.94% of 290,000 active | Q15056 | AID 2012;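 further: calls also rest on retests at 20 µM and on dose response follow-up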
An asterisk follows results filed as active; ? = inconclusive; · = no result given; + = active, no number; ! = a repeat was not active. In the library only some 2.6% were active in any assay of this set; here they are far more common. Unless noted, how the calls were made is not given here.

SMILES | CRFBP-R2 block | PHOSPHO1 block | PABP1 MLLE inh | PABP polyA inh | eIF4H inh
Cc1ccc(NC(=O)CN2C(=O)N/C(=C/c3ccco3)C2=O)cc1 | -1.9 | -5.3 | 19.2 | 58.6* | 89.7*
O=C(NCc1nnc2c(C(F)(F)F)cc(Cl)cn12)c1ccc(Br)o1 | -0.4 | -3.7 | -16.3 | 3.6 | 1.8
O=C(NC(c1ccc(Cl)cc1)c1cc(Cl)c2cccnc2c1O)c1cccnc1 (stereo not drawn) | -40.9 | -4.6 | -1.5 | 89.7* | ?
N#CCSc1nc2sccc2c(=O)n1-c1ccccc1 | 74.2* | 16.1 | -16.3 | 20.1 | 6.5
Cc1ccccc1-n1ncc2c(SCC(=O)N3c4ccccc4CC3C)ncnc21 (stereo not drawn) | 54.4* | 44.0 | 12.2 | -3.2 | -9.0
Cc1ccccc1NC(=O)CSc1nnc(C)c(=O)[nH]1 | 0.6 | 0.6 | 43.2* | 3.7 | -4.7
CCOC(=O)c1ccc(NC(=O)CSC(=S)N2CCOCC2)cc1 | 4.0 | 37.3 | 10.1 | -3.4 | 0.4
CCOC(=O)C1(C)CCCN(C(=O)c2ccc(OC)cc2)C1 (stereo not drawn) | · | · | 2.8 | · | ·
Nc1ccccc1N=c1ssnc1Cl | -10.9 | 42.1 | 14.4 | 8.5 | 4.1
Cc1cc2cc(CNC(=O)c3ccc(S(=O)(=O)N4CCCC4)cc3)ccc2n1C | -9.8 | -2.0 | 28.8 | -6.0 | 26.9
CCCn1cnc2sc(CC)cc2c1=O | -8.2 | 15.8 | 3.8 | 6.8 | 57.5*
O=C(c1ccccc1C(=O)N1CCN(c2ccccc2)CC1)N1CCN(c2ccccc2)CC1 | -34.4 | 14.1 | 85.9 | 118.4* | 126.6*
c1ccc2[nH]c(-c3ccnc4ccccc34)nc2c1 | 10.0 | 89.0*! | 12.6 | 28.6 | 2.5
CC(=O)Nc1ccc(SCC(=O)NC(=O)c2ccc(S(=O)(=O)N(C)C)cc2)cc1 | -5.8 | · | 40.3* | · | ·
O=c1cc(O)n(-c2ccccc2F)c(=S)[nH]1 | -15.3 | 35.3 | -2.0 | 63.7* | 45.8*
O=C(Nc1cccnc1)c1cccs1 | 7.2 | 5.5 | -0.1 | -7.5 | -12.5
CCCS(=O)(=O)NC(=O)C1(C)CCCN(C(=O)C2(c3ccc(Cl)cc3)CCCC2)C1 (stereo not drawn) | · | · | 6.6 | · | ·
CCOc1cc(/C=C2/SC(=S)NC2=O)ccc1OC(=O)c1ccco1 | 68.9* | 4.2 | 4.4 | 6.1 | -0.7
O=C(NN=C1CCN(Cc2ccccc2)CC1)c1cc2ccccc2cc1O | 5.7 | -0.3 | 3.6 | 3.6* | 96.6*
COc1cc(-c2ccc(Nc3ccccc3C(=O)O)c(OC)c2)ccc1Nc1ccccc1C(=O)O | 16.2 | -1.4 | -7.6 | 94.2* | 91.0*
CC(=O)N(c1ccc2oc(=O)sc2c1)S(=O)(=O)c1cccs1 | -9.9 | -38.6 | 28.5 | 6.7 | 52.7
COc1ccc(NC(=S)c2ccc3ccccc3n2)cc1 | -9.6 | -108.1 | 38.2* | -1.3 | -12.2
Cc1ccc(NC(=O)c2cccc(C(=O)Nc3ccc(C)cc3C(=O)O)c2)c(C(=O)O)c1 | 3.5 | -5.7 | 13.9 | 15.9 | -4.8
O=C(NCc1cccs1)Nc1cccs1 | -11.7 | 68.4* | 14.1 | 8.3 | -5.2
COc1ccc(CNC(=O)c2cc3c(C)nc4ccccc4c3o2)c(OC)c1 | 57.6* | -2.0 | 8.6 | 7.9 | -1.5
SMILES | CRFBP-R2 block | PHOSPHO1 block | PABP1 MLLE inh | PABP polyA inh | eIF4H inh
CCOc1ccc(N(CC(=O)NCC2CCCO2)C(=O)CCC(=O)Nc2nccs2)cc1 (stereo not drawn) | 51.9* | 42.9 | -19.4 | -5.3 | -1.8
O=C(NC(NC(=S)Nc1ccccc1Cl)C(Cl)(Cl)Cl)c1cccc(Cl)c1 (stereo not drawn) | 26.1 | -2.4 | 21.8 | -9.0 | -12.9
CN(CC1CCOCC1)C(=O)CC1C(=O)NCCN1Cc1ccc(Cl)c(F)c1 (stereo not drawn) | 79.4* | 35.8 | 10.8 | 2.8 | 19.7
CC(C)CN1CCC(CN2CCNC(=O)C2=O)CC1 | -13.2 | · | 3.0 | · | ·
O=[N+]([O-])c1cccc(N/N=C/c2cccc(O)c2O)c1 | -19.6 | 42.4 | -1.5 | -3.3 | -0.1
CCOC(=O)C1=C(CSc2nc(-c3ccccc3)ccc2C#N)OC(N)=C(C#N)C1c1ccccc1 (stereo not drawn) | -58.6 | 55.6 | -31.3 | ? | ?
CC1(C)CC(=O)C=C(c2n[nH]nc2-c2ccccc2)C1 | -0.3 | · | -20.2 | · | ·
O=C(O)CC/C(=C\c1cc([N+](=O)[O-])ccc1Cl)c1nc2ccccc2s1 | 11.7 | 0.1 | 0.6 | 1.8 | -3.1
Cc1ccnc(N2CCCC(C(=O)Nc3nnc(C)s3)C2)n1 (stereo not drawn) | -24.5 | -2.2 | 11.2 | -1.1 | -2.0
COc1ccc(C(=S)Nc2ccc(C)cc2)cc1 | 4.6 | -84.6 | 39.5* | 3.4 | 2.4
Cc1ccc(S(=O)(=O)c2cc(Nc3ccccc3)ccc2O)cc1 | -5.5 | · | -3.0 | · | ·
N#C/C(C(=O)NCc1ccco1)=C1/SC(Cc2ccc(F)cc2)C(=O)N1c1ccccc1 (stereo not drawn) | -0.3 | 7.0 | 8.6 | -0.8 | -5.0
COc1ccc(C(=O)CN2C(=O)C(C)(C)Oc3ccc(C(=O)N4CCCCCC4)cc32)cc1 | 10.7 | 6.7 | 10.4 | 3.6 | -2.6
O=C(OC1CCCCC1)c1ccc2c(c1)C1C=CCC1C(C(=O)O)N2 (stereo not drawn) | · | 83.1* | · | + | 92.8*
CN(C)CCN(C)C1CN(Cc2ccc(F)cc2)S(=O)(=O)C1 (stereo not drawn) | · | · | 9.1 | · | ·
CCCNC(=O)OCC12CC3CC(CC(C3)C1)C2 | -47.1 | 8.4 | -3.2 | 2.6 | 11.5
Cc1cc(/C=C2\SC(=S)NC2=O)c(C)n1-c1ccccc1 | -29.4 | -48.3 | -73.2 | -0.9 | 4.4
CCOCc1nnc(NC(=O)c2cc(Cl)ccc2OC)s1 | -15.1 | 97.4* | 2.5 | 5.1 | -3.1
Cc1cccc(NS(=O)(=O)c2ccc(C(=O)NCC3CCCO3)cc2)c1C (stereo not drawn) | 3.3 | 60.6* | 6.9 | 0.8 | -0.1
Cc1c(Cl)c([N+](=O)[O-])nn1CCCC(=O)O | -3.2 | 10.8 | -1.6 | 74.5 | +
COc1cccc(Nc2ccc(N3CCCCC3)cc2)c1OC | -6.8 | · | 59.6* | · | ·
COc1ccc(C(=O)COC(=O)c2cc(S(=O)(=O)NCc3ccccc3)ccc2O)cc1 | -10.7 | 27.5 | -5.0 | 69.4* | +
O=C(N/N=C\c1ccc([N+](=O)[O-])o1)c1cncc(Br)c1 | 3.2 | 27.3 | -2.2 | 54.2* | 70.7*
COc1cc(NC(=O)c2ccc(C)cc2C)ccc1NC(=O)c1cccs1 | 9.7 | 18.8 | 1.3 | 4.9 | 2.8
CCOC(=O)c1cc(C#N)c(Oc2ccccc2OC)nc1-c1ccccc1 | 56.5* | 9.4 | -2.2 | -6.0 | -11.0
SMILES | CRFBP-R2 block | PHOSPHO1 block | PABP1 MLLE inh | PABP polyA inh | eIF4H inh
O=C(CSc1ccsc1[N+](=O)[O-])N1CCN(c2ccccn2)CC1 | 23.7 | 56.6 | 30.5 | -12.3 | 3.5
CCN(CC)C(=O)C1=C(C)N(CCC2=CCCCC2)C(=O)C(CC(=O)NC2CCCC2)C1 (stereo not drawn) | 6.8 | · | 5.8 | · | ·
CN(C)c1ccc(NC(=O)c2ccc3nsnc3c2)cc1 | -2.7 | 74.4* | 11.9 | 13.3 | 3.0
COC(=O)c1[nH]c2c(c1C)C(=O)CCC2 | 8.2 | -1.2 | 2.3 | 2.6 | -2.3
CC(C)COc1ccc(-c2nn(-c3ccccc3)cc2/C=C2/SC(=S)N(CC(=O)O)C2=O)cc1 | 22.6 | 34.8 | -1.9 | 12.3 | 92.8*
CC(=O)c1c(N2CCN(CCO)CC2)nc(=S)n(-c2ccccc2)c1C | -13.4 | 10.8 | -0.3 | 41.1 | ?
